Bioassay records as filed in PubChem BioAssay.
In the library only some 6.5% were active in any assay of this set; here they are far more common.
Autofluor 339 = intrinsic fluorescence of library compounds, ex339/em460 – biochemical, MLSMR library, data from DPM-DC assay, artefact control, profiling panel. compound autofluorescence, ex339/em460 nm, NADH buffer; active compounds read high; 1 = no-compound wells, NADH background. fluorescence fold increase at 10 µM. 5.5% of 65,000 active. AID 709;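 active means at 10 µM, mean starting fluorescence two-fold or more over control wells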;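 further: signal is the first read of a kinetic run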
Spn PMK inh = blocks S. pneumoniae phosphomevalonate kinase; purified PMK, PK/LDH-coupled NADH absorbance 340 nm; inhibition, % at 10 µM; 0.49% of 65,000 active;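 active means top-ranked compounds by inhibition in the single 10 µM screen, taking a fixed number of the strongest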;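 further: 0% = full reaction with DMSO carrier and 100% = background rate without enzyme reaction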
MK inhibit = blocks S. pneumoniae mevalonate kinase; purified MK, PK/LDH-coupled NADH absorbance 340 nm; inhibition, % at 10 µM; 0.48% of 65,000 active; AID 555;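 active means ranked among the strongest by inhibition in the single 10 µM screen, a fixed top-ranked set picked for dose follow-up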
A340 absorber = compound absorbs light at 340 nm; compound absorbance at 340 nm, fold over control; fold change at 10 µM; 65,000 tested, under 10 active; AID 708;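 active means at 10 µM dose, initial 340 nm absorbance at least 2 fold that of control wells; inactive means change under 2 fold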;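 further: initial absorbance extrapolated from kinetic A340 decline of NADH oxidation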
DPM-DC inhibit = blocks S. pneumoniae diphosphomevalonate decarboxylase; purified DPM-DC, PK/LDH coupled NADH fluorescence; AID 556; calls only at 10 µM; 0.49% of 65,000 active;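 active means the 320 compounds with the highest percent inhibition in the single-dose primary screen, excluding strongly autofluorescent ones, cut at about 32% in these data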;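 further: kinetic rate of NADH fluorescence loss reporting ADP formed by the decarboxylase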
NADH coupling = inhibition of NAD/NADH coupling enzymes, library profiling. coupled PK/LDH NADH assays, four targets. 0.02% of 65,000 active. IC50, µM (series often up to 10 µM), without a hit: at the highest dose inhibition;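 active means single-dose screening hits from any of four coupled enzyme assays that gave an IC50 when retested across doses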;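 further: the DPM-DC format reads NADH fluorescence rather than 340 nm absorbance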
* marks the source's active call; other numbers are inactive results; i = inactive; . = no result given; + = active, no number.

SMILES	Autofluor 339	Spn PMK inh	MK inhibit	A340 absorber	DPM-DC inhibit	NADH coupling
O=C(Nc1c(-c2ccccc2)nc2sccn12)c1ccccc1	1.1	40*	15	1	i	18%
CC(C)Cn1c(N)c(C(=O)NCCN2CCOCC2)c2nc3ccccc3nc21	2.9*	7	12	0.99	.	5%
O=c1c2ccccc2nc(N2CCN(c3ccccc3)CC2)n1Cc1ccccc1	1.1	11	8	1	i	7%
CC(=O)NC(CC(C)C)C(=O)NC(=O)NCc1ccccc1 (stereo not given)	1.1	0	0	1	i	0%
COC(=O)C1=C(C)NC(C)=C(C(=O)OC)C1c1ccccc1OCc1c(C)no[n+]1[O-]	1.4	4	7	1	i	4%
N#Cc1cc2c(nc1SCc1nc3ccccc3[nH]1)CCC2	2.1*	13	10	1	i	16%
COc1ccc(-c2cnn(-c3ccccc3)c2N)cc1OC	1.1	2	5	1.1	i	2%
Cc1nc2ccccc2n2c(O)c(CC(=O)O)cc12	1.2	42*	2	1	i	15%
CCOC(=O)N1CCC(NC(=O)c2cnn3cccnc23)CC1	2.1*	5	6	1.1	i	10%
c1ccc(Oc2cccc(NC3=NCCC3)c2)cc1	1.2	10	8	1	i	6%
Cc1cc(C(=O)N2CCN(C(=O)C3CCCO3)CC2)no1 (stereo not given)	1.1	13	5	1	i	6%
Cc1noc(C)c1CSc1nnc(-c2ccncc2)n1-c1ccc(Cl)c(Cl)c1	1.1	10	5	1	i	8%
COc1ccccc1-c1ccc(C(=O)O)o1	3.3*	12	0	1	i	9%
CCCSc1nc(N2CCCC2)c2c(c1C#N)CC(C)(C)OC2	1.2	1	1	1.1	i	1%
Cn1nnnc1Sc1ncnc2scc(-c3ccccc3)c12	1.1	14	7	0.98	i	7%
Cc1nc2c(cnn2-c2ccc(Cl)cc2)c(=O)n1-c1ccc2c(c1)OCCO2	1.1	15	8	0.96	i	8%
Cc1ccc2nc(NC(=O)c3cccs3)sc2c1	1.5	0	0	1.1	i	3%
COc1ccc(C(=O)Nc2nc(-c3cccs3)cs2)cc1	1.2	14	0	1	i	5%
O=C(Nc1ccccc1C(=O)Nc1ccccc1C(=O)NCc1ccco1)c1ccco1	2.3*	0	8	1.1	i	5%
O=c1[nH]cnc2c1oc1ccccc12	1.1	15	5	1	i	7%
Cc1cc(OCC(=O)N2CCCC2)ccc1Cl	1.1	1	1	1	i	1%
N#Cc1nc(-c2ccc(OCc3ccccc3)cc2)oc1N1CCOCC1	1.9	15	17	1	i	11%
CCOC(=O)CSc1nnc(-c2cccnc2)n1Cc1ccccc1	1	3	9	0.97	i	5%
CC1(C)Cc2nc3sc4c(N(CCO)CCO)ncnc4c3cc2CO1	2.3*	7	0	1	.	4%
O=C(c1cccn2c(=O)c3ccccc3nc12)N1CCN(Cc2ccc3c(c2)OCO3)CC1	5*	3	1	1.1	.	2%
SMILES	Autofluor 339	Spn PMK inh	MK inhibit	A340 absorber	DPM-DC inhibit	NADH coupling
CCSc1nc2n(n1)C(c1cccc(F)c1)C1=C(CCCC1=O)N2 (stereo not given)	2.6*	0	1	1.1	i	8%
CCOC(=O)c1cnn2c(C)cc(-c3ccccc3)nc12	3.7*	12	6	1.1	.	9%
Cc1ccc2nc3c(cc(C(=O)NCCCn4ccnc4)n3C)c(=O)n2c1	3.9*	4	0	1.1	.	2%
CCN1CCN(c2ncnc3c2sc2nc(N4CCOCC4)c4c(c23)CCC4)CC1	1.6	0	14	1.1	i	14%
c1ccc(-c2csc(-n3cnnn3)n2)cc1	1.2	15	10	0.97	i	9%
COc1ccc(-c2nnc(-c3cccs3)o2)cc1OC	2.5*	0	10	1	.	3%
CCn1nnc(NC(=O)c2ccc(-c3ccc(Cl)cc3)o2)n1	2.1*	11	5	1	i	3%
CC(C)C(NC(=O)OC(C)(C)C)C(=O)N1CCCC1C(=O)NC(Cc1ccccc1)C(N)=O (stereo not given)	1	13	0	0.99	i	4%
O=c1c2ccccc2nnn1CSc1nnc2sc3ccccc3n12	1	12	2	0.98	i	4%
N#Cc1nc(-c2ccco2)oc1NCc1ccco1	2.4*	13	12	1	.	5%
O=C(CC1c2ccccc2Oc2ccccc21)N1CCN(c2ccccn2)CC1	1.1	11	2	1	i	4%
CCN(CC)C(=O)C1CCCN(Cc2ccc(F)c(F)c2)C1 (stereo not given)	1.1	2	5	1	i	2%
COCCCn1cnc2oc3nc4ccccc4nc3c2c1=O	3.2*	3	0	1.1	i	5%
O=S(=O)(NCCSc1nnc(-c2ccco2)n1-c1ccccc1)c1ccccc1	1.1	11	3	1	i	5%
CCOC(=O)c1nc(-c2ccccc2)oc1N(C)C	4.9*	9	0	1.1	.	5%
CCCOc1ccc(C2C(=O)N(C3CCCCC3)CC(=O)N2C2CC2)cc1OC (stereo not given)	1	20	0	0.99	i	7%
O=C(c1ccccc1)c1ccc2nc(N3CCN(C(=O)c4ccco4)CC3)c3nncn3c2c1	1.2	2	7	1.1	i	5%
CCOCc1cc(C)[nH]c(=O)c1C#N	4.5*	4	4	1.1	.	4%
CCC(=O)N1CCc2cc(Br)cc(S(=O)(=O)NCC3CCCN3CC)c21 (stereo not given)	1.1	0	6	1	i	2%
CC(=O)Nc1c(OC(C)=O)ccc2c(C)cc(=O)oc12	5.1*	11	4	0.98	.	8%
CC(C)(C)NC(=O)COC(=O)c1snc(C(=O)NC2CCCCC2)c1N	2.1*	10	4	1	.	3%
CCOc1ccc(-c2nc(C#N)c(N3CCN(Cc4ccccc4)CC3)o2)cc1	1.8	7	9	1.1	i	6%
CCOC(=O)c1cn2c3c(c(F)c(F)c(F)c3c1=O)SC(N1CCCC1)=N2	2.7*	4	4	1.1	i	4%
O=C(CN1CCc2ccccc2C1)N1CCN(S(=O)(=O)c2ccccc2)CC1	1	15	1	1	i	5%
CCOc1cccc(OCCCNCCCOC)c1	1.1	0	40*	1.1	i	13%
COc1ccc2nc(CC(C)(C)CC(=O)O)c[n+]([O-])c2c1	2.9*	7	13	1	.	6%
CC(=O)Oc1ccc2cc(-c3nc4ccccc4n3C)c(=O)oc2c1	2.1*	0	6	1.1	.	3%
Cn1c(=O)c2c(nc(N3CCOCC3)n2C)n(C)c1=O	1.1	26*	0	1	i	9%
